Source: PubChem BioAssay (National Center for Advancing Translational Sciences (NCATS))
HepG2 tox = qHTS for Inhibitors of TGF-b: Cytotox Counterscreen; actives 0.76% (n = 410,000); HepG2 CAGA-GFP viability, ATP luminescence, 18 h; Potency, µM (top dose mostly 46.1 µM), actives largely listed as cytotoxic
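HepG2 CAGA-GFP cells (1000/well, DMEM with 1% FBS) received compound, then TGF-beta at 500 pg/mL final, and were incubated 18 hours at 37 degrees C. Viability was read by CellTiter-Glo luminescence. Media-only wells were set as complete cell-killing and DMSO as no toxicity.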
IL-1B inflam inh = qHTS for Inhibitors of Inflammasome Signaling: IL-1-beta AlphaLISA Primary Screen | THP-1 LPS/ATP IL-1B secretion, AlphaLISA, 16 h; stronger effect = lower value | activity change, % at 57.5 µM | actives 4.7% (n = 360,000) | AID 743279, 2014; in the data active = activity change below about -50%; inconclusive = mostly about -30% to -49%
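Secreted IL-1B measured by AlphaLISA bead assay after 16 h compound exposure of THP-1 cells; compounds (final up to 57.5 uM) added 1 h before LPS (250 ng/mL) and ATP (1.25 mM) stimulation; lower signal means less secretion.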
DT40 TDP1 no CPT = qHTS for Inhibitors of human tyrosyl-DNA phosphodiesterase 1 (TDP1): qHTS in cells in absence of CPT; DT40 Tdp1-/- hTDP1 cells, no CPT, ATP luminescence, 48 h; Potency, µM (highest dose often 46.2 µM), hits mostly inhibitors; actives 15% (n = 420,000); also: nearly all actives have a fitted effect of over 55% in size
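No-CPT arm: Tdp1-/-;hTDP1 DT40 cells (400/well) plus compounds, incubated ≥48 hr at 37 °C. Readout CellTiter-Glo luminescence.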
TGFb SMAD3 inh = qHTS for Inhibitors of TGF-b | AID 588855, 2011 | Potency, µM (top dose mostly 46.1 µM), hits mostly inhibitors | actives 1.2% (n = 410,000) | HepG2 CAGA-GFP TGF-b/SMAD3 reporter, GFP fluorescence, 18 h; TGF-beta stimulated, 500 pg/mL final; also: nearly all actives have a fitted effect of over 65% in size
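TGF-beta reporter screen: HEPG2 CAGA-GFP, 1% FBS, 500 pg/mL TGF-beta final, 18 h; per-cell GFP summed per well; curves fitted and categorized by class.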
TDP1 cell CPT = qHTS for Inhibitors of human tyrosyl-DNA phosphodiesterase 1 (TDP1): qHTS in cells in presence of CPT; Potency, µM (series often up to 46.2 µM), actives largely listed as inhibitors; chicken DT40 Tdp1-/-;hTDP1 cells + 20 nM CPT, ATP luminescence, 48 h; AID 686979, 2013; actives 12% (n = 420,000); also: nearly all actives have a fitted effect of over 55% in size
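Cell growth measured by CellTiter-Glo luminescence after a minimum 48 h, 37 C compound exposure with 20 nM CPT in Tdp1-knockout DT40 cells stably expressing hTDP1, seeded 400/well; qHTS titration format.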
TDP1 inh = qHTS Assay for Inhibitors of Tyrosyl-DNA Phosphodiesterase (TDP1); Tyrosyl-DNA phosphodiesterase 1 (Homo sapiens), Q9NUW8; Potency, µM (doses to about 130 µM), actives largely listed as inhibitors; recombinant TDP1, AlphaScreen DNA substrate cleavage; actives 0.28% (n = 350,000); also: nearly all actives have a fitted effect of over 40% in size
Target sequence (Q9NUW8 whole entry, looked up): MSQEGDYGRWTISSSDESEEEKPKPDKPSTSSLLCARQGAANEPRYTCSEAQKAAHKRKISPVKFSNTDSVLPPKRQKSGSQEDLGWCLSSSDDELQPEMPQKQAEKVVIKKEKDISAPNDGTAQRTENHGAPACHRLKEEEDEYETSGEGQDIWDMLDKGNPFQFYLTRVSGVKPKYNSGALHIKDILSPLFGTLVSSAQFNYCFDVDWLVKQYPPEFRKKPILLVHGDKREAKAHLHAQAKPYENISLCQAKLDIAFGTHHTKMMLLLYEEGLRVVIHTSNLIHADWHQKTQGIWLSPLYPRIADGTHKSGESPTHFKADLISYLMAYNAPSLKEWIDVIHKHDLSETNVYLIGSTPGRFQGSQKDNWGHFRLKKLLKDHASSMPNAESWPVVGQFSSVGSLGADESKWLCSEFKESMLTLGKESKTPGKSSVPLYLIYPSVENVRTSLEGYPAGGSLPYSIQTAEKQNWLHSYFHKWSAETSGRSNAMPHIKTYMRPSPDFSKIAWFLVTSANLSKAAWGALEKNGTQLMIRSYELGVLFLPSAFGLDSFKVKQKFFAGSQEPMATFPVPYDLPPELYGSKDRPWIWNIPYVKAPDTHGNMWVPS
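Here, a 5' biotin and 3' phosphotyrosine-FITC DNA oligonucleotide reports Tdp1 activity: intact substrate bridges AlphaScreen beads, while cleavage leaves a 3' phosphate and drops signal. All incubations at room temperature.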
Hits are given with their value; – = inactive; ? = inconclusive; · = not tested or not shown; ! = not active in a repeat; [ ] = another dose, or the depositor's remark. Most compounds without a hit are left out; they make up all but 18% or so of the library. Unless noted, calls follow the shape of the dose curve; as a rule, active = well fitted curve in the direction sought with a large enough effect; inconclusive = small, poorly fitted or top-dose-only effect, or another doubt; inactive = no such curve, though single readings can be large; an effect the other way counts as inactive or inconclusive.

SMILES	HepG2 tox	IL-1B inflam inh	DT40 TDP1 no CPT	TGFb SMAD3 inh	TDP1 cell CPT	TDP1 inh
Cc1ccc(C(=O)c2oc3ccccc3c2NC(=O)c2cc(-c3ccccc3)on2)cc1	–	·	–	?	–	–
Cc1ccccc1C(OCCN(C)C)c1ccccc1 (stereo not given)	–	–	?	–	23µM!	–
O=c1[nH]c(=S)[nH]c2c1C(c1ccc(F)cc1)OC(CCc1ccccc1)C2 (stereo not given)	·	–	?	·	–	·
COC(=O)[C@@]12CCCN1[C@H](c1ccc(-c3ccccc3)cc1)[C@H]1C(=O)N(C)C(=O)[C@H]12	–	–	?	?	?	–
CC(=O)N1C[C@H]2CON(C)[C@H]2C[C@H]1c1ccc(-c2cccnc2)cc1	–	–	–	–	–	·
COc1ccc(CN2C[C@@H](CO)O[C@@H](n3cnc4c(NCc5cc(OC)c(OC)c(OC)c5)ncnc43)C2)cc1	–	–	?	–	?	·
CCOC(=O)c1ccc(-n2cccc2/C=C2\NC(=O)NC2=O)cc1	–	·	·	–	·	–
COc1ccccc1N1CCN(C(=O)c2ccc3ncsc3c2)CC1	–	–	2.3µM	–	6.5µM	·
O=C(CCNC(=O)c1ccccc1)NNC(=O)c1ccc(F)cc1	–	–	–	–	–	–
CCc1ccc(NC(=O)COC(=O)c2nc3nc(C)cc(C)n3n2)cc1	–	–	–	–	–	–
Cn1c(=O)c(-c2cc(F)cc(F)c2)nc2cnc(N3CCOCC3)nc21	·	·	–	·	–	·
Cn1c(NCCO)nc2c1c(=O)n(Cc1ccccc1Cl)c(=O)n2C	–	·	–	–	–	–
Cc1cn([C@H]2C[C@H](O)[C@@H](COS(=O)(=O)O)O2)c(=O)[nH]c1=O	–	–	1.6µM	–	3.7µM	–
COc1cccc(C2(CC(=O)N3CCC(c4nc5ccc(F)cc5[nH]4)CC3)CC(=O)N(C)C2=O)c1 (stereo not given)	·	·	–	·	–	·
CN(C)c1ccc(CN(CC2CCCO2)C(=O)COc2ccc(Cl)cc2)cc1 (stereo not given)	–	·	18µM	–	26µM	–
Cc1cn([C@H]2C[C@H](O)[C@@H](/C=C/C(=O)NCCc3ccc4c(c3)OCO4)O2)c(=O)[nH]c1=O	–	–	–	–	–	·
Cc1ccc2c(c1)NC(c1cccnc1)=NC(c1ccc(F)cc1)=N2	–	·	5.8µM	–	?	–
CC(NC(=O)CNC(=O)c1cccc(Cl)c1)c1ccccc1 (stereo not given)	–	–	–	–	–	·
O=C1Nc2ccccc2CCC1Sc1nnc(-c2ccc(Cl)cc2)s1 (stereo not given)	–	–	29.1µM	–	?	–
CCOc1cc(NC(=S)NCC(C)C)c(OCC)cc1NC(=O)c1ccco1	–	–	?	–	14.6µM	–
O=C(NCc1ccco1)c1cc(-c2ccccc2)nc2ccccc12	–	–	?	–	–	–
CCOC(=O)N1CCc2c(sc(NCc3sccc3C)c2C(=O)Nc2cc(OC)ccc2OC)C1	–	·	–	?	–	–
O=C(N1CCCCC1)C12CC3CC(C1)CC(C(=O)N1CCCCC1)(C3)C2	–	–	23.1µM	–	?	–
COc1cccc(C(=O)NC2CCCc3c2cnn3-c2cc(C)cc(C)c2)c1 (stereo not given)	–	-58	?	–	?	–
CC1(C)CC(=O)C/C(=N\NC(=O)CCc2ccc(S(=O)(=O)N3CCOCC3)cc2)C1	–	–	–	?	–	–
SMILES	HepG2 tox	IL-1B inflam inh	DT40 TDP1 no CPT	TGFb SMAD3 inh	TDP1 cell CPT	TDP1 inh
CN(CC(=O)NCC1CCCO1)S(=O)(=O)c1ccc(Br)cc1 (stereo not given)	–	–	–	–	–	–
Cc1cccc(S(=O)(=O)N(CC(=O)Nc2ccccc2C)Cc2ccco2)c1	–	–	–	–	–	–
CC(CNC(=O)CN1C(=O)NC2(CCOc3ccccc32)C1=O)c1ccccc1 (stereo not given)	–	–	?	–	14.6µM	–
Nn1c(SCC(=O)Nc2nccs2)nnc1-c1cccnc1	–	–	–	–	–	–
Cc1ccc(S(=O)(=O)N2CCN(C(=O)c3cc4c(s3)CCCC4)CC2)cc1	–	–	16µM	–	?	–
CCC/C(C#Cc1ccc(N(C)C)cc1)=C1/c2ccccc2C(=O)N1c1ccccc1	–	–	16µM	–	15µM	–
Cc1ccc(S(=O)(=O)CCC(=O)Nc2cc(C)on2)cc1	–	–	–	–	–	·
CC(=O)c1ccccc1NC(=O)COC(=O)CN1C(=O)C2CCCCC2C1=O (stereo not given)	–	–	–	–	–	–
COc1ccc(CNC(=O)c2c(Nc3ccccc3C)sc(C(=O)c3ccccc3)c2N)cc1	–	·	5.2µM	?	?	–
C=Cc1ccc(Cn2c(C(=O)O)c(CNCc3cccs3)c3ccc(C)cc32)cc1	13µM	·	?	?	?	–
Nc1nc(SCC(=O)c2cccs2)n[nH]1	–	–	–	–	–	–
COc1ccc(OC)c(/C=C/C(=O)NC2=NCCS2)c1	–	–	–	–	–	–
O=c1c2ccccc2c(-c2ccc(O)cc2)nn1-c1cccc(C(F)(F)F)c1	–	-98	15µM	?	15µM	–
Cc1nc2ccccc2c(=O)n1/N=C/c1cc(Br)ccc1O	–	–	?	–	?	·
CCCCNc1nc2c(c(=O)n(Cc3ccc(Cl)cc3)c(=O)n2C)n1C	–	·	16µM	–	21µM	–
O=c1c(-c2ccc(F)cc2)nc2cncnc2n1Cc1ccccc1	·	·	16.4µM	·	?	·
N=C(N)SCc1cn(-c2ccccc2)nc1-c1ccc(Br)cc1	11µM	-77	7.3µM	?	9.2µM	–
COc1ccc(CCNC(=O)c2ccc3c(c2)CCN3S(=O)(=O)c2ccccc2)cc1	–	·	20.6µM	–	3.66µM	–
